High-throughput results as filed in PubChem.
In the library only some 2.5% were active in any assay of this set; here they are far more common.
Vaccinia Venus = inhibitors of vaccinia virus (Venus reporter) | AID 720580 | Vaccinia virus Venus reporter expression, fluorescence | Potency, µM (titrated, usually from 36.5 µM), for inactives: at the highest dose activity change, negative = inhibition, usual class: inhibitors | hit rate 0.46% among 330,000; calls by dose curve; tested in A549 cells; note: nearly all actives have a fitted effect of over 30% in size
VACV mCherry inh = vaccinia inhibition (mCherry reporter); Vaccinia virus mCherry reporter infection, fluorescence; Potency, µM (series often up to 36.5 µM), without a hit: at the highest dose activity change, negative = inhibition, most hits filed as inhibitors; hit rate 0.63% among 310,000; calls by dose curve; tested in A549 cells; note: nearly all actives have a fitted effect of over 35% in size
MARV entry inh = Marburg virus entry inhibition | Marburg virus pseudotyped entry inhibition, cell reporter | Potency, µM (titrated, usually from 37.8 µM), for the others: at the top dose activity change, negative = inhibition, hits mostly inhibitors | hit rate 1.8% among 300,000 | AID 540276; calls by dose curve; tested in HEK293 cells
LASV entry inh = Lassa virus entry inhibition | Lassa virus pseudotype entry inhibition, cell reporter | Potency, µM (titrated, usually from 37.9 µM), for inactives: top-dose activity change, negative = inhibition, actives largely listed as inhibitors | hit rate 1.2% among 300,000; calls by dose curve; tested in HEK293 cells; note: nearly all actives have a fitted effect of over 50% in size
Numbers without * were called inactive; i = inactive; ? = inconclusive; nt = no result given; ! = not active in a repeat; [ ] = remark or other dose. % is set by controls: 0 for no effect and ±100 for the full control effect; potency is the fitted concentration of half-maximal effect.

SMILES	Vaccinia Venus	VACV mCherry inh	MARV entry inh	LASV entry inh
CCOC(=O)CCN1C(=O)[C@@H]2[C@H]3[C@H](O)[C@H](O)CC(=NNC(=O)OCc4ccccc4)[C@@H]3CC[C@H]2C1=O	nt	nt	29%[14.2 µM]	-34%[14.3 µM]
Cc1ccc(OCCCCNC(C)c2ccccc2)c(C)c1 (stereo not given)	-16%	-16%	11µM*	?
Nc1ccn(C2OC(CO)C(O)C2O)c(=O)n1 (stereo not given)	-26%	0.089µM*!	nt	nt
COc1ccc(C(=O)Nc2ccc3c(c2)C(=O)c2ccccc2C3=O)cc1OC	1%	0%	8%	4%
COC(=O)c1[nH]c2ccc(C)cc2c1NC(=O)CCN1CCN(C2CCCCC2)CC1	nt	nt	-1%	nt
CSc1ccc(/C=C2\C=Cc3ccccc32)cc1	-4%	16%	nt	nt
CCCCCC(=O)N1C[C@@H](n2cc(COC(=O)c3ccccc3)nn2)[C@H](O)C[C@H]1c1ccccc1	nt	nt	nt	3%[46.1 µM]
COc1ccc(/C=C/C(=O)Nc2ccc(C(C)=O)cc2)cc1S(=O)(=O)N1CCOCC1	-8%	i	nt	nt
Cc1cccc(C)c1C(OCCN(C)C)C1CCCCC1 (stereo not given)	-11%	-10%	21µM*	?
COc1ccc(OCCN2CCC(C(=O)NC(c3ccccc3)c3ccc4ccccc4n3)CC2)cc1 (stereo not given)	-20%	-30%	nt	nt
COc1cc(/C=N/Nc2nc(C)nc3c2cnn3-c2ccccc2)ccc1O	?	?	11µM*	?
COc1cccc(C(=O)N(Cc2cc3ccc(C)cc3nc2N(C)C)C2CC2)c1OC	-4%	-16%	nt	nt
Cc1cccc(NC(=S)NCCC(C)C)c1	-5%	-14%	1.5µM*	?
NNc1ccc2c(C(F)(F)F)cc(C(F)(F)F)nc2n1	-5%	-6%	-24%[46.1 µM]	0%[46.1 µM]
COc1ccc(N2CCN(C(c3cc(OC)ccc3OC)c3nnnn3Cc3ccco3)CC2)cc1 (stereo not given)	-7%	-16%	10µM*!	?
COc1ccc(-c2nc3ccc(NC(=O)CO)cc3c(=O)n2Cc2cccc(Cl)c2)cc1COc1ccc(NC(C)=O)cc1	-11%	-15%	nt	nt
COc1ccc2c(c1)[C@@]13CCCC[C@H]1[C@@H](C2)NCC3	nt	nt	18µM*	?
COC(=O)CC1(c2cccc3ccccc23)C(=O)c2ccccc2C1=O	2.8µM*	nt	?	?
Cc1ccc(NCC(=O)N/N=C/c2ccc(C(=O)O)cc2)cc1	-12%	-9%	nt	nt
COc1ccc(CCCc2nnc(SCC(=O)Nc3nccs3)n2C)cc1C	nt	nt	4%	21µM*
Cc1cccc2sc(NNC(=O)c3ccc(S(=O)(=O)N4CC(C)CC(C)C4)cc3)nc12 (stereo not given)	?	28µM*	?	?
Cc1ccc(-c2csc(NC(=O)CN3CCOCC3)n2)cc1	-18%	-5%	?	?
CC1(C)CN=c2s/c(=C\c3ccc(Cl)cc3)c(=O)n2C1	?	10µM*	?	-23%
COc1cccc2cc(C(=O)Nc3ccc(CC(=O)O)cc3)c(=O)oc12	12%	5%	10µM*	?
CCOc1ccc(NC(=O)c2cnccn2)cc1	-16%	nt	?	?
SMILES	Vaccinia Venus	VACV mCherry inh	MARV entry inh	LASV entry inh
CCN1CCN(Cc2ccc(NC(=O)c3ccc(C)c(NC(=O)c4cc(-c5ccc(Br)cc5)n[nH]4)c3)cc2C(F)(F)F)CC1	10µM*	-26%	nt	nt
Cc1cc(C(=O)CSc2nc(N)cc(=O)[nH]2)c(C)n1CC1CCCO1 (stereo not given)	0%	-19%	-4%[46.1 µM]	-20%[46.1 µM]
c1cc(CN2CCCCC2)cc(OCCCNc2nc3ccccc3s2)c1	-27%	-10%	12µM*	16µM*
CCCC(=O)NC(c1ccc(OC)cc1)c1c(O)ccc2ccccc12 (stereo not given)	-23%	?	?	?
CSc1ccc(-c2ccc(C(=O)NCC3CCCO3)c(N3CCC(O)CC3)n2)cc1 (stereo not given)	5%	-12%	nt	nt
Cc1ccc(Nc2nnc(C(C)(C)C)c(=O)n2N)cc1	-11%	1%	-1%	-9%
COc1ccc2nc(-c3cccc(N)c3)[nH]c2c1	-25%	nt	10µM*	11µM*
CCCCCCCCCCCCCCCC(=O)NCC(COP(=O)([O-])OCC[N+](C)(C)C)OCC (stereo not given)	nt	nt	6.5µM*	-11%
Cc1ccc(CN2CCOCCS2(=O)=O)cc1	?	-32%	nt	nt
CC(C)c1ccc(NS(=O)(=O)c2ccc(Cl)nc2)cc1	7.9µM*	4µM*	12%	-6%
COc1ccc(/C=C/C(=O)c2c(C)cc(C)[nH]c2=O)c2ccccc12	?	8.9µM*	?	?
CN(C)c1ccc(/C=C/c2ccnc3ccc(Br)cc23)cc1	11%	?	nt	nt
COc1ccc(-c2cc(C(=O)N/N=C/c3sccc3C)c3ccccc3n2)c(OC)c1	-20%	28µM*	5µM*	3.2µM*
NC(=O)CN1C[C@@H](O)CC1=O	nt	nt	1%	nt
C=C1C(=O)O[C@@H]2[C@H]3O[C@]3(C)CCC=C(C)CC[C@@H]12	nt	nt	22µM*	9.2µM*
CCOc1ccc(N(C)S(=O)(=O)c2ccc(C)c(C(=O)OCC(=O)c3c[nH]c4ccccc34)c2)cc1	-19%	i	1.4µM*	7%
Cc1c(NC(=O)/C(C#N)=C/c2ccc(-c3cc(Cl)ccc3Cl)o2)c(=O)n(-c2ccccc2)n1C	?	-16%	5%	17%
CCOc1ccc(Br)cc1CC(=O)O	1%	nt	11%	2%
CCOC(=O)c1sc2ccccc2c1OC(=O)c1ccc(C)cc1	-5%	-13%	-26%	4.5µM*
CC(C)(C)OC(=O)N1CCC(c2c(C(=O)N3CCN(C4CCCCC4)CC3)cnn2-c2ccc(F)cc2)CC1	-6%	-14%	28%[46.1 µM]	?
CCS(=O)(=O)Nc1cc(C(=O)N2CCC[C@H]2CO)c2c(c1)nc(-c1ccccc1)n2C	-4%	-4%	nt	nt
C/C(Cl)=C\Cn1c(O)c(N=NC(N)=S)c2ccccc21	?	0.32µM*	10µM*	-17%
COc1ccc2c(c1)sc1nc(-c3ccccc3)cn12	-27%	-19%	0.71µM*	0.5µM*
Cc1ccccc1Cn1c(=N)n(CC(O)c2ccco2)c2ccccc21 (stereo not given)	-22%	?	?	-5%
CN1CCN(S(=O)(=O)c2ccc(Sc3nnc(-c4cccs4)n3-c3ccccc3)nc2)CC1	?	10µM*	-24%	5%
CC1(C)Oc2ccc3ccc(=O)oc3c2C[C@H]1O[C@@H]1O[C@H](CO)[C@@H](O)[C@H](O)[C@H]1O	-2%	i	nt	nt
O=C(NCCc1ccncc1)c1cnn(-c2ncc3c(n2)-c2ccccc2CCC3)c1C1CC1	-11%	-4%	nt	nt
